Source: PubChem (University of Kansas High Throughput Screening Laboratory)
mHTT-CaM PPI inh: disrupts binding of mutant huntingtin to calmodulin; P42858; AlphaScreen His-mHTT/GST-CaM binding, luminescence; inhibition, % at 15 µM; actives 3.6% (n = 190,000); AID 1671202;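 note: 0% = both proteins with DMSO and 100% = one protein alone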
Pf apPOL inh: Pf-apPOL DNA polymerase inhibition. inhibition, % at 10 µM. actives 0.25% (n = 210,000). AID 1794808. Recombinant Pf-apPOL, molecular beacon fluorescence, 1.5 h
* hit, by the source's call; . = no result given. Most compounds without a hit are left out; they make up all but 3.6% or so of the library. Cut-off read from the data, not from the text of the source: active = inhibition above about 50%; inactive = the rest.

SMILES	mHTT-CaM PPI inh	Pf apPOL inh
CCN(CC)CCCNC(=O)CC(C(=O)N1CCc2ccccc21)n1ccnc1 (configuration not stated)	-2	-5
O=C(c1ccc(Cl)cc1)N1CCCC2(C1)NC(=O)N(Cc1ccc(Cl)cc1)C2=O (configuration not stated)	1	0
O=S(=O)(C1CC1)N1CCc2[nH]ncc2C1	-4	-7
Cc1sc2ncnc(Nc3ccc(N4CCCCC4)cc3)c2c1C	24	4
Cc1ccc(N2CCN3c4ccccc4CC(C(=O)N4CCSCC4)C3C2)cc1 (configuration not stated)	58*	-1
Cc1ccc(CNc2ccc3[nH]ncc3c2)cc1	82*	-6
CC(=O)N1CCc2[nH]c3ccc(C(=O)NCc4ccc(N5CCCC5)cc4)cc3c2C1	89*	-2
COc1cccc(CC(=O)NC2CCN(c3nccc(C(F)(F)F)n3)CC2)c1	.	-177
CC(NC(=O)Nc1cccc(Cl)c1)c1ccccc1 (configuration not stated)	-3	-5
C=CCCCC(=O)Nc1ccccc1C	-8	-1
COc1ccccc1Oc1ncnc(N)c1[N+](=O)[O-]	0	0
CSc1ccc(-c2c(C#N)c(N)n3c(nc4ccccc43)c2C#N)cc1	-1	-1
COc1ccc(C2CC(=O)C3=C(C2)Nc2ccccc2NC3c2cccc([N+](=O)[O-])c2)cc1OC (configuration not stated)	32	14
CCOc1ccccc1NC(=O)N1CCC2(CC1)Nc1ccccc1-n1cccc12	21	-7
CCN(C)c1nc(-c2cccc(F)c2)c2c(N)n(-c3cccc(F)c3)nc2n1	57*	2
COC(=O)c1csc(S(=O)(=O)N=S(C)(=O)c2ccc(C)cc2)c1OC (configuration not stated)	.	-6
COc1ccc(C(=O)N2CCCCCC2)cc1OC	-29	-12
Nc1nc(NC(=O)c2ccc([N+](=O)[O-])cc2)nn1-c1ccccc1	-4	-7
CC/C(O)=C(/C#N)c1nc2ccccc2[nH]1	7	29
O=C1C(=O)N(Cc2ccc(F)cc2)c2ccc(Br)cc21	70*	-1
C=CCOc1c(I)cc(C=O)cc1OCC	-26	-2
COCCN=C1Nc2ccccc2NC12CCCN(C(=O)c1cc(F)ccc1F)C2 (configuration not stated)	18	-4
CC12CCC(C(=O)N(CN3CCCCC3)C1=O)C2(C)C (configuration not stated)	-4	.
O=[N+]([O-])C1=C(Nc2ccc(Cl)c(Cl)c2)CS(=O)(=O)C1	75*	-3
Cc1c(C)n(CC(O)CN2CCCCCC2)c2ccccc12 (configuration not stated)	10	-8
SMILES	mHTT-CaM PPI inh	Pf apPOL inh
COc1cc(C2C=C(c3ccc(Cl)cc3)Nc3ncnn32)cc(OC)c1OC (configuration not stated)	76*	0
CC(C)Cc1nc(SCC(=O)Nc2ccc(S(N)(=O)=O)cc2)n[nH]1	-5	62*
CCCNC(=O)C(=O)Nc1ccccc1CC	-1	-3
OCCN(Cc1ccccc1)CC(O)COc1ccc(Cl)cc1Cl (configuration not stated)	51*	4
COc1cccc(C2=NN(C(=O)CN3CCOCC3)C(c3ccccc3C)C2)c1 (configuration not stated)	38	-2
Cc1ccc(CN=Cc2[nH]c3ccc(Br)c(Cl)c3c2O)cc1	21	-1
O=C1Nc2ccccc2Oc2cc([N+](=O)[O-])cc(Oc3ccc(Cl)cc3)c21	51*	-2
COc1ccc(N2C(=O)CSC23CCN(C(=O)C(C)Cl)CC3)cc1 (configuration not stated)	-3	1
O[C@H]1CN(CC2CCCCC2)[C@@H](c2ccccc2)C[C@@H]1n1cc(C2CC2)nn1	70*	-1
CN(Cc1ccsc1)C(=O)c1ccccc1	-1	-3
CC(C)(Oc1ccc(Cl)cc1)C(=O)N1CCN(c2ccc(F)cc2)CC1	94*	-2
Cc1ccccc1NC(=O)c1csc(-c2ccc(C)n2C)n1	-6	-5
CC1(c2ccccc2)CC(C)(C)N2C(=O)C(=O)c3cccc1c32 (configuration not stated)	80*	10
COCOCCn1cc(CN2CCS(=O)(=O)N(Cc3ccc(-c4ccc(Cl)c(Cl)c4)cc3)C(C)C2=O)nn1 (configuration not stated)	99*	-6
CC1=NN(C(=O)CCCc2ccccc2)C(O)(c2ccc(Br)cc2)C1 (configuration not stated)	58*	1
O=C(CSc1ccccn1)c1ccc2c(c1)OCO2	-8	-2
Cc1cc(Nc2cc(Cl)ccc2O)n2nnnc2n1	0	-8
COc1cc(C)c(CNc2cc(C)ccc2OC)cc1C	89*	-7
Cc1ccc(CC(=O)Nc2nnc(C3CC(=O)N(c4ccccc4)C3)o2)cc1 (configuration not stated)	0	-8
Cc1ccc(/C=C2/C(=N)N3C(SCC(C)C)=NSC3=NC2=O)o1	-3	-17
COCCn1cc2c3c(cccc31)CN(C(=O)Cc1cccc(F)c1)CC2	40	-1
COc1ccc(OCCCC(=O)Nc2ccccc2[N+](=O)[O-])cc1	21	2
COc1cccc(CCC(=O)N2CCC(Cc3nc4cccnc4n3C)C2)c1 (configuration not stated)	3	0
CCc1ccc(C(=O)CSC2=C(C#N)C(c3cccs3)C(C(C)=O)=C(C)N2)cc1 (configuration not stated)	-30	-7
CCOc1cc(/C=C2\SC(=O)N(Cc3ccc(Cl)cc3)C2=O)ccc1O	3	-10
SMILES	mHTT-CaM PPI inh	Pf apPOL inh
O=C(/C=C/c1ccccc1)Nc1c(-c2ccccc2)nc2ccccn12	61*	-7
CC1Oc2ccccc2C=C1C=C1Oc2c(ccc(O)c2CN2CCOCC2)C1=O (configuration not stated)	20	-6
COc1ccc([C@H]2CN(c3ccc(OC)cc3)C(=O)[C@@H]2CC(=O)Nc2ccc(Br)cc2)cc1	55*	-4
O=C(Oc1ccc2c(c1)OC(=Cc1ccc(Br)cc1)C2=O)c1ccco1	25	-2
COc1ccc(-c2nc(C(=O)NC3CC3)cs2)c(Cl)c1	2	94*
COc1ccc(NC(=O)c2cn3c(n2)CSCC3)cc1OC	15	0
COc1ccccc1-c1c(C#N)c(N)c(C#N)c2c1CCCC2	-18	-2
Cc1c(-c2noc(C(=O)NC3CC3)n2)oc2c(C)cccc12	-10	0
Oc1cccc2ccc(/C=C/c3cc4c(cc3Cl)OCO4)nc12	56*	-7
CC(=O)Nc1ccc(S(=O)(=O)Nc2ccc(Nc3ccccc3)cc2)cc1	83*	1
CCN(CCCNS(=O)(=O)c1ccc(Cl)s1)c1cccc(C)c1	65*	-3
COc1ccc(/C=C2\SC(=O)N(CCN)C2=O)cc1OC	4	-1
COc1ccc(C(=O)N2CCC(C(=O)Nc3cc(Cl)ccc3OC)CC2)cc1	15	-8
Cc1ccc(S(=O)(=O)N2CC(CN(C)C)C3(CCOCC3)C2)cc1 (configuration not stated)	-2	-12
O=C1C2CC=C(Cl)CC2C(=O)N1CNc1ccccc1 (configuration not stated)	-1	-1
Cc1ccc(Nc2nc(O)c(C3=c4cc(Br)ccc4=NC3=O)s2)cc1C	10	0
COc1cccc(C(C)NC(=O)c2cc3ccccn3c2)c1 (configuration not stated)	68*	-3
